The record followed here is article PMC7862700, “An all-to-all approach to the identification of sequence-specific readers for epigenetic DNA modifications on cytosine”.

Experiment in all cases: DAPPL (digital affinity profiling via proximity ligation, sequencing); 10 mM Tris-HCl pH 7.5, 50 mM NaCl, 1 mM DTT, 4% glycerol, room temperature, 30 min; GST-TFs on glutathione beads, 16-mer random dsDNA library, 0.1% formaldehyde crosslink after washing; high values mean tight binding
Common to all, as to details: protein: recombinant; tags: N-terminal GST; dsDNA, one strand shown

One assay has as its target T1, FLI1 (Homo sapiens, UniProt Q01543 1-452).
T1 sequence: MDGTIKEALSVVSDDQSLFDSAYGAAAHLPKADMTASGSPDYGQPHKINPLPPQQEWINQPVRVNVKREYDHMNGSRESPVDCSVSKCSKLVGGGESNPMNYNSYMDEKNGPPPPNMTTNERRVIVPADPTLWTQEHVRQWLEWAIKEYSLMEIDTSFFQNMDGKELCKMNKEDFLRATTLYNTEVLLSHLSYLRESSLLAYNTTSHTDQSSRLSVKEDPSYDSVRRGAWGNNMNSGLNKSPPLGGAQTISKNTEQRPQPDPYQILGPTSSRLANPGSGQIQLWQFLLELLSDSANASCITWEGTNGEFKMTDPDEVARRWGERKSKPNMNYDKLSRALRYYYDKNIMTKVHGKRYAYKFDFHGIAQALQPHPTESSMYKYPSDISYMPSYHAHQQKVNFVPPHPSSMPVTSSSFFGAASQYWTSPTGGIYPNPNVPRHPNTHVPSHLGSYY
The essentials: (§1)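 Pools of DNA-barcoded human transcription factors, expressed in yeast as GST fusions on glutathione beads and combined with a tag-only sample, were incubated with 200 nmole of a 16-mer random double-stranded DNA library. Incubation took 30 min at room temperature in Tris/NaCl/DTT/glycerol buffer and was followed by washing, 0.1% formaldehyde crosslinking, proximity ligation (BsaI/T4 ligase, 1 h, 37 °C), PCR amplification and sequencing on an Illumina NextSeq500. Binding signal is the ratio of a hexamer's read frequency for a factor to its frequency for the tag-only sample.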

For another assay, the target named is T2, ELK1 (Homo sapiens, UniProt P19419 1-428).
T2 sequence: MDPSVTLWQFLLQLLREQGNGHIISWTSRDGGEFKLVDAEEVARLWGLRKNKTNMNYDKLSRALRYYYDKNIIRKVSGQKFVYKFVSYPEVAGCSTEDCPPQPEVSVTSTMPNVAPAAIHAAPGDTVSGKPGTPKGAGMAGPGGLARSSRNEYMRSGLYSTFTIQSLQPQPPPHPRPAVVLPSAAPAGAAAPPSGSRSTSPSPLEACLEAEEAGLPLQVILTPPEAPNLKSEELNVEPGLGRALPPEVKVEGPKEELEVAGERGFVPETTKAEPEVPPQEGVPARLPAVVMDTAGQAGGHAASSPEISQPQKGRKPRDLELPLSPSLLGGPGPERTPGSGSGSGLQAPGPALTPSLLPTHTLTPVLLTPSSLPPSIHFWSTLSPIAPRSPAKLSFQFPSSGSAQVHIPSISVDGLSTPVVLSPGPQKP
The essentials: as §1

A further assay addresses T3, GABPA (Homo sapiens, UniProt Q06546 1-454).
T3 sequence: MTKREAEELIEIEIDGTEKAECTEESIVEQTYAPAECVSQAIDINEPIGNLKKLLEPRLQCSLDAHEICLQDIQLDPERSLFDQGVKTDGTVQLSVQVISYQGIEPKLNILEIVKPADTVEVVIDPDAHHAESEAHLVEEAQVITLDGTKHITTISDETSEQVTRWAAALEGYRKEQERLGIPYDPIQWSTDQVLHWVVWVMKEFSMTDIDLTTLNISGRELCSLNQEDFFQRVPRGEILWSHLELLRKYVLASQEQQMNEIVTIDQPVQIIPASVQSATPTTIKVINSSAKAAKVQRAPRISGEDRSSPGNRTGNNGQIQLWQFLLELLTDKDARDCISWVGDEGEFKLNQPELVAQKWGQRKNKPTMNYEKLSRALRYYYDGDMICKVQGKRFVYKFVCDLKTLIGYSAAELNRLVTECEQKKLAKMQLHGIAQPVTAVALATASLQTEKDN
The essentials: as §1

The next assay deals with T4, ERG (Homo sapiens, UniProt P11308 1-479).
T4 sequence: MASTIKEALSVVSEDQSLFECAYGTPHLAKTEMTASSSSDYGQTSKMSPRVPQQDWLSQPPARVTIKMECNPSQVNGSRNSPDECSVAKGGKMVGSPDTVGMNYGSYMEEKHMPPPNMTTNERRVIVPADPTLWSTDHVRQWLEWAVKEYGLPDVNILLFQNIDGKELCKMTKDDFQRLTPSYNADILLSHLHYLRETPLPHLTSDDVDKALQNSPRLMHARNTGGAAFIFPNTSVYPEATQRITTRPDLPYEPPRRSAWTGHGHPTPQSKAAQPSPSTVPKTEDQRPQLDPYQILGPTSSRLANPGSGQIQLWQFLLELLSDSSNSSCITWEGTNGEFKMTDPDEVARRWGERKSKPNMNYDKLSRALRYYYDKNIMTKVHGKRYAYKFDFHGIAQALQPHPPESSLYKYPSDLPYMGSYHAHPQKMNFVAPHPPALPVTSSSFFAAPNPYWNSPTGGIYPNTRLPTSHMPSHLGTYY
The essentials:
as §1

The target in another assay is ELF1 (Homo sapiens, UniProt P32519 1-619). The essentials:
as §1

For another assay, the target named is T5, EHF (Homo sapiens, UniProt Q9NZC4 1-300).
T5 sequence: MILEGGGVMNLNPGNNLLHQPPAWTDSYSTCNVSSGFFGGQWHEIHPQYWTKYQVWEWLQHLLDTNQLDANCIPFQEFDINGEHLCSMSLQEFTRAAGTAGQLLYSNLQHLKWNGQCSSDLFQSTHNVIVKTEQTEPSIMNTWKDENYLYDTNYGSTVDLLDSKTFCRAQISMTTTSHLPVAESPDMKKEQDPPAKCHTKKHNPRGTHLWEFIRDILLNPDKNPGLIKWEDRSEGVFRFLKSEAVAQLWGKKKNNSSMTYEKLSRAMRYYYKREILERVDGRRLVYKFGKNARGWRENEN
The essentials: as §1

The target in another assay is SPI1 (Homo sapiens, UniProt P17947 1-270). The essentials:
as §1

A further assay has as its target SPIB (Homo sapiens, UniProt Q01892 1-262). The essentials: as §1
The target of a further assay is T6, FEV (Homo sapiens, UniProt Q99581 1-238).
T6 sequence: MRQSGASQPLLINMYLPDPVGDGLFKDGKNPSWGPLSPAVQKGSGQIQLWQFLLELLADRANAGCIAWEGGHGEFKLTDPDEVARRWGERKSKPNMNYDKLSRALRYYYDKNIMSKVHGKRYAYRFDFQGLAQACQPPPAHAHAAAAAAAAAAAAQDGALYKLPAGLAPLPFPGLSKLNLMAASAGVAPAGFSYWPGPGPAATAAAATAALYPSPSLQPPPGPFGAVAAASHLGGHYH
The essentials:
as §1

The next assay addresses ETV5 (Homo sapiens, UniProt P41161 1-510). The essentials: as §1
The target in another assay is T7, SPIC (Homo sapiens, UniProt Q8N5J4 1-248).
T7 sequence: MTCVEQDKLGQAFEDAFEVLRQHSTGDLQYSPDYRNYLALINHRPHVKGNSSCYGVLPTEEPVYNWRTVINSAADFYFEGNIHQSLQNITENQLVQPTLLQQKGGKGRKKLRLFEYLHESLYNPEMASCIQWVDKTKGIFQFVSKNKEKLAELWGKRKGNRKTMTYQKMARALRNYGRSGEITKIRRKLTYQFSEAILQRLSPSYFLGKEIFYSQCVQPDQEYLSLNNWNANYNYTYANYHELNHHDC
The essentials:
as §1

The target in another assay is ELF4 (Homo sapiens, UniProt Q99607 1-663). The essentials: as §1
ELF4, sequence (Q99607 whole entry): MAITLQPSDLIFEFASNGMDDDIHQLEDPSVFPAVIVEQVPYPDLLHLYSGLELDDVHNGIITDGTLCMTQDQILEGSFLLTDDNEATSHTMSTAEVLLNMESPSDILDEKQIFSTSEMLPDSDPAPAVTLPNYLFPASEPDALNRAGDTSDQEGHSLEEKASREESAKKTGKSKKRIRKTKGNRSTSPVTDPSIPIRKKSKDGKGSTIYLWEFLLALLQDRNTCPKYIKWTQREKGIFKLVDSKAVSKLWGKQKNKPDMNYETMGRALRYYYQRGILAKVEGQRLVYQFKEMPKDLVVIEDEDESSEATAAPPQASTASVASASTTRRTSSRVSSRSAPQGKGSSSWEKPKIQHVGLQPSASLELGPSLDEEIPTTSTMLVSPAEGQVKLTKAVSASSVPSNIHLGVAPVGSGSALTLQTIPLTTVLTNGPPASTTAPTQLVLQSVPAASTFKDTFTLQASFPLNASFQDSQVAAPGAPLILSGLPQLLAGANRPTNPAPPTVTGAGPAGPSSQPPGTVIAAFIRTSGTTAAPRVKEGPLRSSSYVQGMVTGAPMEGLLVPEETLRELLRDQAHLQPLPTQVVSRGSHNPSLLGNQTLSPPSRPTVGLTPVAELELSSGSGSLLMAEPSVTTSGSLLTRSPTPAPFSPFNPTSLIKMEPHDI
For the next assay, the target named is ETV1 (Homo sapiens, UniProt P50549 1-477). The essentials:
as §1

The next assay concerns the target T8, ERF (Homo sapiens, UniProt P50548 1-548).
T8 sequence: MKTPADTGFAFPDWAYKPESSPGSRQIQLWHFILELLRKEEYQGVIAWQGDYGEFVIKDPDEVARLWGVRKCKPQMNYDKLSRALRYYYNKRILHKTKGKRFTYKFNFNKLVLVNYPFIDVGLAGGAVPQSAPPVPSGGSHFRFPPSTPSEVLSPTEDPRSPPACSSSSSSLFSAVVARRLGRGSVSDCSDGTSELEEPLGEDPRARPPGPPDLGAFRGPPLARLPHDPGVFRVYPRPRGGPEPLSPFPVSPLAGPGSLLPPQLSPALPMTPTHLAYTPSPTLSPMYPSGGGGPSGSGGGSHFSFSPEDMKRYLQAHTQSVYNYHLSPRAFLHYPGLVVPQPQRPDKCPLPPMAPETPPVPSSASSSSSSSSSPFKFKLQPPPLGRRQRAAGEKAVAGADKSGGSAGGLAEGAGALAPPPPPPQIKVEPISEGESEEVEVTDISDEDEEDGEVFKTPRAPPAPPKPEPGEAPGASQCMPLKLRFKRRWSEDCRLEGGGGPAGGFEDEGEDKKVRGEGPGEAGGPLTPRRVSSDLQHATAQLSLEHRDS
The essentials:
as §1

A further assay concerns the target T9, ETV3L (Homo sapiens, UniProt Q6ZN32 1-361).
T9 sequence: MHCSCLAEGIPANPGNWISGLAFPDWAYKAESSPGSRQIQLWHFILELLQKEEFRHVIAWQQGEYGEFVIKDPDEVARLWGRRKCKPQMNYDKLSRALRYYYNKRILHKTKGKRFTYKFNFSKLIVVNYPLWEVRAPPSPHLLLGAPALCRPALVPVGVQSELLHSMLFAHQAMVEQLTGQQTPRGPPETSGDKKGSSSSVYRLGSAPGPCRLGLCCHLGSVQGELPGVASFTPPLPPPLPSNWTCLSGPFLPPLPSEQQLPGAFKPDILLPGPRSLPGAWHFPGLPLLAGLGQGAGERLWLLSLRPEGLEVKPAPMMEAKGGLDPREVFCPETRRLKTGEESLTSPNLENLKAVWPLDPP
The essentials:
as §1

For another assay, the target named is T10, ETS2 (Homo sapiens, UniProt P15036 1-469).
T10 sequence: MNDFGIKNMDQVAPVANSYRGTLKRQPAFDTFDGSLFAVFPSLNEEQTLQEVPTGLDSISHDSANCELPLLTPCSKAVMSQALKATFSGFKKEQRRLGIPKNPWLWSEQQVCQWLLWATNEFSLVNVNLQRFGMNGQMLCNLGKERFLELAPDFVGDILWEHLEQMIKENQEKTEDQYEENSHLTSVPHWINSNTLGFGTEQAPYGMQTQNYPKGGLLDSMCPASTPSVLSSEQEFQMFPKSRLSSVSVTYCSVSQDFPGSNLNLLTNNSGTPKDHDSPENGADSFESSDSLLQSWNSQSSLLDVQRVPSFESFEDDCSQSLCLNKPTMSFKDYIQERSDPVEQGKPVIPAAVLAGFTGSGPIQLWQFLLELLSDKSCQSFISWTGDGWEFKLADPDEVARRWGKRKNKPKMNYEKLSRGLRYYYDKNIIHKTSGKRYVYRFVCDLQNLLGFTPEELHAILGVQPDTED
The essentials: as §1

The next assay concerns the target T11, ELF5 (Homo sapiens, UniProt Q9UKW6-2 1-255).
T11 sequence: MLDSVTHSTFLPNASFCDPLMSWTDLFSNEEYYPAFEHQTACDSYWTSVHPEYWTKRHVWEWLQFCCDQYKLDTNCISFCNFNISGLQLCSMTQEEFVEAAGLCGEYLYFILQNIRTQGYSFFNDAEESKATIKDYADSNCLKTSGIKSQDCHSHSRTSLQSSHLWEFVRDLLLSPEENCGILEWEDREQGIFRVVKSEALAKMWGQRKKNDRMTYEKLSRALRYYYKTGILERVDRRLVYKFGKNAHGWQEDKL
The essentials: as §1

For the next assay, the target named is T12, ETV3 (Homo sapiens, UniProt P41162-2 1-143).
T12 sequence: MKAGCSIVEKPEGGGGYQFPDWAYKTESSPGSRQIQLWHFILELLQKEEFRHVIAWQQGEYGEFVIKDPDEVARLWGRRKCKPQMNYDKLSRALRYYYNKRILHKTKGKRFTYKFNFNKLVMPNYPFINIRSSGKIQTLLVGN
The essentials:
as §1

A further assay concerns the target ETV6 (Homo sapiens, UniProt P41212 1-452). The essentials:
as §1

ELF1, sequence (P32519 whole entry): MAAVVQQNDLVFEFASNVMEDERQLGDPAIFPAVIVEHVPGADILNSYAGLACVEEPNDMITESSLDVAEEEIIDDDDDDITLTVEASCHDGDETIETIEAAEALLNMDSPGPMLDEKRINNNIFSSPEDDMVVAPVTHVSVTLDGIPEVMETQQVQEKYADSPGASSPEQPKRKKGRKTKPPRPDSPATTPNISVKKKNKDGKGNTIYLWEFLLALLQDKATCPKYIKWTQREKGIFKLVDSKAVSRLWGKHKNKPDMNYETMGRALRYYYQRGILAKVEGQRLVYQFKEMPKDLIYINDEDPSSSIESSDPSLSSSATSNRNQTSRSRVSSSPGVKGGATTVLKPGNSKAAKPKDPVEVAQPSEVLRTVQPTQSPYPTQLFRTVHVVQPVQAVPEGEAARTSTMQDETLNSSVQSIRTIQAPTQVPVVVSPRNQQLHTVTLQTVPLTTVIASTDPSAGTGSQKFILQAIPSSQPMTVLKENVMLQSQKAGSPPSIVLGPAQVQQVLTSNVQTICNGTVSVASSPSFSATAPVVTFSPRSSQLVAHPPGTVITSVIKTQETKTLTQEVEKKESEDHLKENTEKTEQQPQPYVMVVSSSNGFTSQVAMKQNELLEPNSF
ETV1, sequence (P50549 whole entry): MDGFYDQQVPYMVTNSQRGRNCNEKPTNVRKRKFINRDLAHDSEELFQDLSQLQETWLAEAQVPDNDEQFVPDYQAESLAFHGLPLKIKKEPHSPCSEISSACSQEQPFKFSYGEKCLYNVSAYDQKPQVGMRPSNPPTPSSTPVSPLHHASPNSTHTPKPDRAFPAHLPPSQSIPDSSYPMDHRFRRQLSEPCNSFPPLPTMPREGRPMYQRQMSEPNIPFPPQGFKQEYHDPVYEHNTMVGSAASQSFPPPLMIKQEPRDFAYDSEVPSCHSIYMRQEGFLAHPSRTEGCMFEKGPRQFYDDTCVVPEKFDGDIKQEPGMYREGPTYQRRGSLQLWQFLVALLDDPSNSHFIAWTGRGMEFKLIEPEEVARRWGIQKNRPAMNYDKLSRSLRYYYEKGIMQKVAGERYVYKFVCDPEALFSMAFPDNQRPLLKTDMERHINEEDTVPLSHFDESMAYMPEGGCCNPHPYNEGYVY
ETV6, sequence (P41212 whole entry): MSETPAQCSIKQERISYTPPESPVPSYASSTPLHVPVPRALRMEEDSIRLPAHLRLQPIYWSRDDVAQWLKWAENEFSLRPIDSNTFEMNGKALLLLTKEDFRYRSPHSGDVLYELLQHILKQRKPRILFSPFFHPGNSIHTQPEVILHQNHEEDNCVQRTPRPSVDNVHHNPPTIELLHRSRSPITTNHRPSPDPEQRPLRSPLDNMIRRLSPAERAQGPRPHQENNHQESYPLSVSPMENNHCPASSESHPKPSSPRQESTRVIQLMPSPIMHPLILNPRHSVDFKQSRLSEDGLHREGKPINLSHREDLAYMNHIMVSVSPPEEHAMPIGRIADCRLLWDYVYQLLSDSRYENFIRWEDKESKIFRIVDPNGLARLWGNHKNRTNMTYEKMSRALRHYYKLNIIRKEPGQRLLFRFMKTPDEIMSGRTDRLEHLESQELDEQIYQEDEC
SPIB, sequence (Q01892 whole entry): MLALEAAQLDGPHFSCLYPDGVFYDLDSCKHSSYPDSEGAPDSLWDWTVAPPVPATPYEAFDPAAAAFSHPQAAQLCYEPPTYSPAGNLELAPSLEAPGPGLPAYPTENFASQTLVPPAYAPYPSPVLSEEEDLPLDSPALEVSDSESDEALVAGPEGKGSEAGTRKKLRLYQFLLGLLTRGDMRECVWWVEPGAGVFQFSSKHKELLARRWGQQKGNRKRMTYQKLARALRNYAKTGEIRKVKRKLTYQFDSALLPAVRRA
ETV5, sequence (P41161 whole entry): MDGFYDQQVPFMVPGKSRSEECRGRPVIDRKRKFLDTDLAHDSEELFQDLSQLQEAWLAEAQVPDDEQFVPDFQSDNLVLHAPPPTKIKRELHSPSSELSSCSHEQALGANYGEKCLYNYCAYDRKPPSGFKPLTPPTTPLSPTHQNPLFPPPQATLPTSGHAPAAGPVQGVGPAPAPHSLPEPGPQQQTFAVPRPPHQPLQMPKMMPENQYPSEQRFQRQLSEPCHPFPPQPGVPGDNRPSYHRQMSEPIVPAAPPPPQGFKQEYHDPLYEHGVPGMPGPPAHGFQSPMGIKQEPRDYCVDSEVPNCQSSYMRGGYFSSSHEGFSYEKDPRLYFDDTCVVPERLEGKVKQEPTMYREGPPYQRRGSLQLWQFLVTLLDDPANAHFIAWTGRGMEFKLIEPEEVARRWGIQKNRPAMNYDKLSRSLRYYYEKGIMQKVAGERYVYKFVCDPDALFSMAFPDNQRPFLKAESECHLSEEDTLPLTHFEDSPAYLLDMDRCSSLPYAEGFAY

In the case of ACATGG, the binding signal with FLI1 was 1.17 fold enrichment (6-mer frequency, TF over GST control); with ELK1 it was 1.13 fold enrichment (6-mer frequency, TF over GST control); with GABPA, 1.15 fold enrichment (6-mer frequency, TF over GST control); with ERG it was 1.16 fold enrichment (6-mer frequency, TF over GST control); with ELF1 it was 1.15 fold enrichment (6-mer frequency, TF over GST control); with EHF, 1.1 fold enrichment (6-mer frequency, TF over GST control). For the same sequence, the binding signal in the assay with SPI1 is 1.14 fold enrichment (6-mer frequency, TF over GST control); with SPIB, 1.04 fold enrichment (6-mer frequency, TF over GST control); with FEV, 1.04 fold enrichment (6-mer frequency, TF over GST control); in the assay with ETV5, 1.1 fold enrichment (6-mer frequency, TF over GST control); with SPIC it was 1.18 fold enrichment (6-mer frequency, TF over GST control); with ELF4 it was 1.21 fold enrichment (6-mer frequency, TF over GST control). Besides, the binding signal with ETV1 was 1.14 fold enrichment (6-mer frequency, TF over GST control); with ERF, 1.14 fold enrichment (6-mer frequency, TF over GST control); in the assay with ETV3L it was 1.19 fold enrichment (6-mer frequency, TF over GST control); in the assay with ETS2, 1.14 fold enrichment (6-mer frequency, TF over GST control); with ELF5, 1.1 fold enrichment (6-mer frequency, TF over GST control); with ETV3, 1.13 fold enrichment (6-mer frequency, TF over GST control). Besides, the binding signal in the assay with ETV6 is 1.14 fold enrichment (6-mer frequency, TF over GST control).
